Assay outcomes: PubChem, The Scripps Research Institute Molecular Screening Center
An excerpt weighted towards active compounds, which were near 4.8% of everything screened.
ssDAF12 agonist: activators of S. stercoralis DAF-12 nuclear receptor. HEK293 ssDAF-12/GRIP1 lit1-tk-luc reporter, luminescence; % of 3 µM dafachronic acid response. activation, % at 6.8 µM. hit rate 1% among 370,000;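 active = activation above the mean over all tested compounds plus 3 SD, cut at about 0.9% in these data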;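 also: 0% = DMSO-only wells and 100% = 3 µM delta7-dafachronic acid wells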
DAX1 inh-1: inhibitors of human orphan nuclear receptor DAX1 (NR0B1). HEK293 Gal4-DAX1 luciferase reporter, luminescence. inhibition, % at 6.75 µM. hit rate 0.99% among 340,000. AID 504766;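 active = inhibition above the mean over all tested compounds plus 3 SD, cut at about 4.2% in these data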;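 also: 0% = DAX1-transfected cells with DMSO and 100% = empty-vector control cells with DMSO; inhibition shows as a rise in luminescence from relieved DAX1 repression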
Target sequence (P51843 207-470 limits assumed): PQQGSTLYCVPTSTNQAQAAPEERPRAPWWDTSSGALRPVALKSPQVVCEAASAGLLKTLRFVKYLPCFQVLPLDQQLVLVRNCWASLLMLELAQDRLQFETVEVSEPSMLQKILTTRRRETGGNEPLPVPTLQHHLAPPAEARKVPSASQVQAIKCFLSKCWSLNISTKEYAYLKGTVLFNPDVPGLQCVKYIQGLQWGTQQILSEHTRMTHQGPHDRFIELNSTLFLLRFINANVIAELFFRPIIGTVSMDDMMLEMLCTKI
DAX1 inh-2: blocks DAX1 repression of SF-1 activated StAR promoter | HEK293T StAR-luciferase reporter, SF-1/DAX-1 repression relief | hit rate 1.1% among 370,000 | AID 652010 | inhibition, % at 6.8 µM;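 active = inhibition above the mean over all tested compounds plus 3 SD, cut at about 3.6% in these data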;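 also: 0% = DAX-1 cells with DMSO and 100% = cells lacking DAX-1 with DMSO; higher inhibition means more luminescence from relief of DAX-1 repression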
hgDAF12 agonist: activates the H. glycines DAF-12 receptor ligand-binding domain | hit rate 1.8% among 370,000 | activation, % at 6.8 µM | AID 687014 | HEK293 GAL4-hgDAF12 UAS-luciferase reporter, agonist luminescence; normalized to butyrate control;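 active = activation above a cutoff set at the mean of all screened compounds plus 3 SD, cut at about 10% in these data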;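 also: 0% = DMSO wells and 100% = sodium butyrate wells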
SMARCA2 act: SMARCA2 function activation, primary screen; MG213 cells, MMTV-luciferase reporter, dexamethasone, overnight; activation, % at 9.1 µM; hit rate 1% among 370,000; AID 652017; in the data active = activation above about 7.8%;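 also: 0% = vehicle wells and 100% = reference activator wells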
hcDAF-12 act: activators of H. contortus DAF-12 nuclear receptor. HEK293 hcDAF-12 lit1-tk-luc reporter, luminescence; 0% DMSO, 100% Δ7-dafachronic acid. activation, % at 6.8 µM. hit rate 1.4% among 370,000. AID 652067;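 active = activation above the mean of all tested compounds plus 3 SD, cut at about 5.5% in these data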;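 also: 100% = response to 3 µM Δ7-dafachronic acid high control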
* hit, by the source's call.

What do the screens show for `CCn1c(CC(=O)Nc2ccccc2F)nnc1SCC(=O)NC1CCCC1`?
ssDAF12 agonist: -0.8; DAX1 inh-1: -0.9; DAX1 inh-2: -0.2; hgDAF12 agonist: 0.7; SMARCA2 act: -2.5; hcDAF-12 act: -2.2

Results for N#CC1=C2SC=C(c3ccc(Br)cc3)N2CCCC1=O ?
ssDAF12 agonist: -1.1; DAX1 inh-1: 4.2; DAX1 inh-2: 3.7*; hgDAF12 agonist: 11.3*; SMARCA2 act: 1.5; hcDAF-12 act: 3.3

Results for COc1ccc2c(c1)CNC2CS(=O)(=O)NCCc1ccccc1 (stereo not drawn) ?
ssDAF12 agonist: -1.1; DAX1 inh-2: -0.9; hgDAF12 agonist: -1.3; SMARCA2 act: -0.7; hcDAF-12 act: 2.7

Results for C[C@@H]1C=CCCO[C@]12C(=O)N(Cc1ccc(Br)cc1)c1cccc(Br)c12 ?
ssDAF12 agonist: -0.7; DAX1 inh-2: 0.1; hgDAF12 agonist: -0.2; SMARCA2 act: -4.2; hcDAF-12 act: -2.7

What do the screens show for `CC1(C(=O)NS(=O)(=O)c2ccccc2Cl)CCN1C(=O)C/C=C/c1ccccc1` (stereo not drawn)?
ssDAF12 agonist: -0.8; DAX1 inh-2: -0.5; hgDAF12 agonist: 11.6*; SMARCA2 act: -1.6; hcDAF-12 act: 0.4

How did Cc1nc(-c2coc3cc(OCC(=O)O)ccc3c2=O)cs1 do in these assays?
ssDAF12 agonist: -1.2; DAX1 inh-1: -1.6; DAX1 inh-2: -0.3; hgDAF12 agonist: 3.0; SMARCA2 act: -0.4; hcDAF-12 act: -1.2

Results for CN1CCc2c(sc(/N=C/c3cc(Cl)ccc3O)c2C#N)C1 ?
ssDAF12 agonist: -0.3; DAX1 inh-1: 6.8*; DAX1 inh-2: 0.7; hgDAF12 agonist: 2.8; SMARCA2 act: 3.2; hcDAF-12 act: 2.0

What do the screens show for `Cc1cc(NC(=O)C2CC2)n(-c2nc3ccccc3s2)n1`?
ssDAF12 agonist: -0.1; DAX1 inh-1: 0.0; DAX1 inh-2: -0.7; hgDAF12 agonist: 10.1; SMARCA2 act: 3.6; hcDAF-12 act: 5.6*

How did COc1ccc(-c2cc3ncc(C(C)=O)c(C)n3n2)cc1 do in these assays?
ssDAF12 agonist: -0.3; DAX1 inh-1: 4.4*; DAX1 inh-2: 1.2; hgDAF12 agonist: 8.3; SMARCA2 act: 3.9; hcDAF-12 act: 5.0

What do the screens show for `Cc1ccccc1NC(=O)CC(=O)Nc1ccccc1C`?
ssDAF12 agonist: -1.2; DAX1 inh-1: 2.0; DAX1 inh-2: -0.3; hgDAF12 agonist: -0.9; SMARCA2 act: 0.1; hcDAF-12 act: 0.8

What do the screens show for `Cc1[nH]c(=O)[nH]c(=O)c1/C=N/NC(=O)[C@H](C)N`?
ssDAF12 agonist: -0.3; DAX1 inh-1: 5.7*; DAX1 inh-2: 0.0; hgDAF12 agonist: -1.6; SMARCA2 act: -1.6; hcDAF-12 act: 5.1

How did COc1ccc2nc(/N=C(\N)NC(=O)C(C)(C)C)nc(C)c2c1 do in these assays?
ssDAF12 agonist: -0.7; DAX1 inh-1: 3.0; DAX1 inh-2: 0.9; hgDAF12 agonist: 5.7; SMARCA2 act: 4.0; hcDAF-12 act: 0.0

What do the screens show for `COc1ccc(NC(=O)CN(C)C(=O)CNC(=O)c2ccc3ccccc3c2)cc1`?
ssDAF12 agonist: 0.8; DAX1 inh-1: 4.2*; DAX1 inh-2: 3.3; hgDAF12 agonist: 9.4; SMARCA2 act: 1.4; hcDAF-12 act: 3.0

Results for CC(Oc1ccc2ccc(=O)oc2c1)C(=O)NCC1CCC(C(=O)O)CC1 (stereo not drawn) ?
ssDAF12 agonist: -0.1; DAX1 inh-1: 4.7*; DAX1 inh-2: 1.2; hgDAF12 agonist: -2.3; SMARCA2 act: 0.4; hcDAF-12 act: -0.7

Results for COc1ccc(C2C(C(=O)Nc3ccc(C)c(C)c3)CCC(=O)N2c2ccc(OC)cc2)cc1 (stereo not drawn) ?
ssDAF12 agonist: -1.2; DAX1 inh-2: -0.3; hgDAF12 agonist: -4.6; SMARCA2 act: -6.3; hcDAF-12 act: -2.4

Results for Cc1ccc(-c2noc(C3CCCN(C(=O)c4ccccc4Br)C3)n2)o1 (stereo not drawn) ?
ssDAF12 agonist: 1.7*; DAX1 inh-1: -0.3; DAX1 inh-2: 0.8; hgDAF12 agonist: 0.6; SMARCA2 act: -0.4; hcDAF-12 act: -0.2

Results for O=C(Nc1ccc(NC(=S)NC(=O)c2cccs2)cc1)c1ccccc1 ?
ssDAF12 agonist: -1.3; DAX1 inh-1: -1.3; DAX1 inh-2: -0.3; hgDAF12 agonist: 0.4; SMARCA2 act: -5.1; hcDAF-12 act: -0.4

What do the screens show for `CCOc1c2ccc(C(=O)NCCc3ccc(C)cc3)cc2nn1CC`?
ssDAF12 agonist: -1.3; DAX1 inh-1: -0.5; DAX1 inh-2: -0.3; hgDAF12 agonist: 0.3; SMARCA2 act: -0.3; hcDAF-12 act: 2.0

How did CC1CCN(c2nc(-c3cccnc3)nc3scc(-c4ccccc4)c23)CC1 do in these assays?
ssDAF12 agonist: -1.3; DAX1 inh-1: -0.9; DAX1 inh-2: -0.1; hgDAF12 agonist: 3.3; SMARCA2 act: 2.3; hcDAF-12 act: 3.4

Results for CC(=O)C1=CCN(C)CC1 ?
ssDAF12 agonist: -1.5; DAX1 inh-2: -0.2; hgDAF12 agonist: 2.8; SMARCA2 act: -5.0; hcDAF-12 act: -0.4

Results for O=C(O)COn1c(-c2ccc(Cl)cc2)nc2ccc(Cl)cc21 ?
ssDAF12 agonist: 0.1; DAX1 inh-1: 1.1; DAX1 inh-2: 1.3; hgDAF12 agonist: 5.4; SMARCA2 act: 2.1; hcDAF-12 act: 6.2*

What do the screens show for `CC(C)C[C@H](NC(=O)c1ccccc1)C(=O)N1CCC[C@H]1C(=O)NCc1ccccc1`?
ssDAF12 agonist: -0.4; DAX1 inh-2: -1.2; hgDAF12 agonist: -0.2; SMARCA2 act: -4.8; hcDAF-12 act: -0.5

How did O=C(Nc1c(-c2ccccc2)nc2ncccn12)c1ccccc1 do in these assays?
ssDAF12 agonist: -1.1; DAX1 inh-2: -0.7; hgDAF12 agonist: -1.6; SMARCA2 act: 0.3; hcDAF-12 act: 3.5

What do the screens show for `CC(=O)Oc1ccc(C(=O)[C@H]2[C@H]3C(=O)N(c4ccc(C)cc4C)C(=O)[C@H]3[C@@H]3C=CC=NN32)cc1`?
ssDAF12 agonist: -1.2; DAX1 inh-1: 4.2*; DAX1 inh-2: -0.2; hgDAF12 agonist: 0.6; SMARCA2 act: -2.4; hcDAF-12 act: -0.6

How did CCCCCCCCNS(=O)(=O)/C=C/c1ccc(OC)cc1CNC(=O)OC(C)(C)C do in these assays?
ssDAF12 agonist: -1.3; DAX1 inh-2: -1.2; hgDAF12 agonist: 1.2; SMARCA2 act: -4.9; hcDAF-12 act: -0.9

How did CC(=O)NCCC(=O)Nc1nc2c(ccc3ccccc32)s1 do in these assays?
ssDAF12 agonist: -0.8; DAX1 inh-1: 0.9; DAX1 inh-2: 0.0; hgDAF12 agonist: 1.4; SMARCA2 act: 7.4; hcDAF-12 act: 0.7

How did COc1ccc(OC(=O)Nc2ccccc2)cc1 do in these assays?
ssDAF12 agonist: 0.2; DAX1 inh-1: 1.2; DAX1 inh-2: 3.9*; hgDAF12 agonist: 6.2; SMARCA2 act: 3.4; hcDAF-12 act: 3.2

Results for CCN1CCN(c2ccc(S(=O)(=O)N3CCCCC3)cc2NC(=O)c2ccc(F)cc2)CC1 ?
ssDAF12 agonist: -0.5; DAX1 inh-1: 1.6; DAX1 inh-2: -0.2; hgDAF12 agonist: 5.0; SMARCA2 act: -3.0; hcDAF-12 act: 0.2
